# From PubChem BioAssay
# In the library only some 11% were active in any assay of this set; here they are far more common.
# PNC inhibitor: inhibitors of perinucleolar compartment assembly. PC3M PTB-GFP, PNC prevalence imaging, 16 h; hits give low values. activity change (PNC), negative = inhibition, % at 10 µM. 140,000 compounds, 3.1% hits;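 active = readout at or below -70, meaning at least 70% loss of cells showing the perinucleolar compartment, a nuclear body marking cancer cells; inconclusive = readout between -30 and a set limit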;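 also: plate controls were DMSO wells for no effect and camptothecin positive control wells for full effect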
#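 PC3M cells stably expressing PTB-GFP, 750–1000 cells/well, treated 16 h at 37 °C with compound (23 nl of library stock), in duplicate. After paraformaldehyde fixation and Hoechst stain, imaged at 20x; PNC prevalence scored by image analysis.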
# HPGD block: inhibitors of human 15-hydroxyprostaglandin dehydrogenase (HPGD); P15428; purified HPGD, NADH fluorescence kinetic, PGE2 substrate; Potency, µM, for the others: top-dose activity change, negative = inhibition, actives largely listed as inhibitors; 150,000 compounds, 4.3% hits; AID 894; active = well fitted inhibition curve with a large enough effect, not every such curve was filed as active; inconclusive = small, poorly fitted or top-dose-only effect, or another doubt; inactive = no such curve, though single readings can be large or run the other way; also: potency is read from the fitted curve at half-maximal effect; % is scaled to controls: 0 for no effect and ±100 for the full control effect
# Target sequence (P15428 whole entry, looked up): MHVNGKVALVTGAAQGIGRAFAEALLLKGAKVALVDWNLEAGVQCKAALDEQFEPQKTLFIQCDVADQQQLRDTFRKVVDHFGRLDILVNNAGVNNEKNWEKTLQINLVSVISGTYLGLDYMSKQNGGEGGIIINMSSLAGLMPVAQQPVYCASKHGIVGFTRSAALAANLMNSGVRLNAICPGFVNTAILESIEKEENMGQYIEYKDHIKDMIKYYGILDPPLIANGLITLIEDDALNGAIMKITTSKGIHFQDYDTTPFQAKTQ
#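 NADH formation kinetics: reaction with 30 uM PGE2 and 1 mM NAD+ (final), 20 nM enzyme, Tris-HCl pH 8 with Tween 20, after 15 min compound preincubation at room temperature. Fluorescence change, last versus first of five reads.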
# GoLoco inh red: RGS12 GoLoco-Gai1 interaction inhibition; AID 880; Gai1:RGS12 GoLoco peptide FP, rhodamine, 10 min; P63096; Potency, µM (series often up to 61.6 µM), without a hit: top-dose activity, negative = inhibition, most hits filed as inhibitors; 230,000 compounds, 0.44% hits; active = well fitted inhibition curve with a large enough effect, not every such curve was filed as active; inactive = no such curve, though single readings can be large or run the other way; also: potency is read from the fitted curve at half-maximal effect; % is scaled to controls: 0 for no effect and ±100 for the full control effect; nearly all actives have a fitted effect of over 30% in size
# Target sequence (P63096 whole entry, looked up): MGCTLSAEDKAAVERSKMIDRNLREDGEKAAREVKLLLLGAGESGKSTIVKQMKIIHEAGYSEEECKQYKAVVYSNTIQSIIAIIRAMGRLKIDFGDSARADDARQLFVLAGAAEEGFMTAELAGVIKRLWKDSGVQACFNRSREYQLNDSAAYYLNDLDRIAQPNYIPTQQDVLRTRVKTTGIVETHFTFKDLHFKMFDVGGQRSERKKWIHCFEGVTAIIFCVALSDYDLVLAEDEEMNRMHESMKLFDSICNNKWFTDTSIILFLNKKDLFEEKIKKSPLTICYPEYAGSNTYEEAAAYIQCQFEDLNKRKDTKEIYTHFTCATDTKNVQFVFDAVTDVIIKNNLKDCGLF
# ALDH1A1 inh: ALDH1A1 (human) enzyme inhibition. P00352. Purified ALDH1A1, NADH fluorescence, propionaldehyde substrate. Potency, µM (highest dose often 75.3 µM), without a hit: at the top dose activity, negative = inhibition, usual class: inhibitors. 220,000 compounds, 7.3% hits; active = well fitted inhibition curve with a large enough effect, not every such curve was filed as active; inconclusive = small, poorly fitted or top-dose-only effect, or another doubt; inactive = no such curve, though single readings can be large or run the other way;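 also: potency is read from the fitted curve at half-maximal effect; plate controls were no enzyme wells and a reference inhibitor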
# HTT ATP protect: Huntington cell model cytoprotection by ATP luminescence; PC12 HTT-Q103 induced, cytoprotection, ATP luminescence, 40 h; Potency, µM (doses to about 56.4 µM), inactives show cytoprotection (ATP increase), usual class: activators; 230,000 compounds, 0.14% hits; AID 1471; also: potency is read from the fitted curve at half-maximal effect; % of control where 0% means no effect; nearly all actives have a fitted effect of over 45% in size
#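 PC12 cells stably carrying ecdysone-inducible Htt exon 1 (Q103)–GFP were induced with 100 nM tebufenozide (final) alongside library compounds in a dose series. Cytoprotection was scored as retained ATP by ATPlite luminescence.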
# HttQ103 aggreg: mutant huntingtin aggregation inhibition. PC12 HttQ103-GFP aggregates, Acumen cytometry, 40 h. Potency, µM (titrated, usually from 46.1 µM), for the others: at the highest dose activity change, negative = inhibition, most hits filed as inhibitors. 220,000 compounds, 1.1% hits. AID 1688; also: potency is read from the fitted curve at half-maximal effect; % is scaled to controls: 0 for no effect and ±100 for the full control effect; nearly all actives have a fitted effect of over 60% in size
#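 PC12 cells with ecdysone-inducible HTT exon1 Q103-GFP, induced by 100 nM tebufenozide, given compounds in a concentration series. GFP aggregates (1–25 um, 6 SD above background) counted in lysates by laser-scanning cytometry, 488 nm excitation.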
# An asterisk follows results filed as active; ? = inconclusive; . = not tested or not shown; [ ] = remark or other dose. Unless noted, calls follow the shape of the dose curve; as a rule, active = well fitted curve in the direction sought with a large enough effect; inconclusive = small, poorly fitted or top-dose-only effect, or another doubt; inactive = no such curve, though single readings can be large; an effect the other way counts as inactive or inconclusive.
SMILES,PNC inhibitor,HPGD block,GoLoco inh red,ALDH1A1 inh,HTT ATP protect,HttQ103 aggreg
NCCSC1CC(=O)N(Cc2ccc(F)cc2)C1=O (configuration not stated),.,.,-1.6%,2.24µM*,.,22.9%
COC(=O)N1C2(C=CC1(C)C(=O)NCc1ccc(N(C)C)cc1)CCCCC2 (configuration not stated),.,-2.0%,2.0%,25.1µM*,22.9%,.
CC(C)C1C(C#N)=C(N)SC(N)=C1C#N,?,?,-24.1%,8.91µM*,-8.9%[10 µM],3.7%
Cc1cccc(NC(=S)NCCc2c[nH]c3ccccc23)c1,-0.9,-15.8%,11.3%,1.8%,8.7%[10 µM],11.2µM*
Fc1ccc(CNc2nc(-c3ccco3)cc(C(F)(F)F)n2)cc1,-28.9,?,17.0%,?,9.9%,-8.6%
COc1ccc(CNC(=O)c2cc3c(C)nc4ccccc4c3o2)c(OC)c1,-17.8,14.2%,-0.9%,9.7%,6.6%,3.98µM*
S=c1[nH]nc(-c2ccc(Cl)cc2Cl)n1Cc1ccccc1,?,15.8µM*,16.1%,31.6µM*,.,2.8%
C=CCOn1c(C)c(C(C)=O)c2c3nonc3ccc21,-14.9,?,14.2%,?,7.8%[1.9 µM],11.2µM*
NC(=S)N=Nc1c(O)n(Cc2ccccc2)c2ccccc12,-100.0*,-8.4%,3.3%,2.51µM*,15.8%[10 µM],?
CC1(C)CC(=O)C(C=NCCN2CCN(C3CC(=O)N(c4cccc(Br)c4)C3=O)CC2)=C(O)C1 (configuration not stated),.,.,-0.9%,25.1µM*,-2.6%,2.4%
CC1=C(C(N)=O)C(c2cccs2)n2nc(-c3cccc(Cl)c3)nc2N1 (configuration not stated),55.7,-15.1%,10.0%,5.4%,?,-10.5%
O=C(CCN1C(=O)C2C3C=CC(C3)C2C1=O)N1CCN(c2ccccn2)CC1 (configuration not stated),13.6,?,12.9%,?,25.5%[10 µM],2.0%
C=C1C=C(Br)C2(OCCCO2)[C@H]2OC12 (some centres not stated),.,.,.,8.6%[13.5 µM],?,.
COc1ccc(N=Cc2nc(-c3ccccc3)oc2OC(=O)c2ccccc2)cc1,54.2,22.4µM*,-4.1%,?,-9.3%[10 µM],-10.1%
N#CCCN(Cc1cccnc1)C(=S)NC(=O)c1ccco1,.,.,-59.7%,11.2µM*,-6.8%[10 µM],2.9%
COc1ccc(C2=[N+](C)CCn3cccc32)c(OC)c1,-29.9,-5.5%,-13.7%,-3.0%,.,-26.3%
O=S(=O)(c1ccccc1)N1CCC2(CCCN(c3ccncc3)C2)CC1,.,-0.9%,4.0%,-1.1%,-28.0%,.
O=C(COC(=O)c1ccc(OC(F)F)cc1)NCCCN1CCCC1=O,.,.,2.6%,-2.7%,-2.8%[10 µM],-6.6%[9.22 µM]
COC(=O)C1SCC2C(=O)N(Cc3ccccc3)CC(=O)N21 (configuration not stated),.,.,3.7%,-3.1%,-29.9%,-1.5%
CCOC(=O)c1c(=O)n(O)c2ccc(C)cc2[n+]1[O-],?,-12.3%,-17.9%,-8.0%,-16.4%,-4.8%
CCOC(=O)c1c(N)sc(=S)c2c1CCC2,?,?,12.1%,31.6µM*,-6.5%,-7.7%
Cc1ccc(C(C)C)c(OCc2nn(CC(=O)c3ccc(Cl)cc3)c3[n+]2CCCCC3)c1,.,.,35.7%,-8.1%,-7.7%,?
COc1ccc(COC(=O)N/N=C2/C[C@@H](O)[C@@H](O)[C@@H]3[C@@H]4C(=O)N(Cc5ccc6c(c5)OCO6)C(=O)[C@H]4CC[C@H]23)cc1,.,.,.,-7.5%[13.5 µM],-39.9%[10 µM],.
COC(=O)CNc1nc(OC)nc(N(C)C)n1,-5.1,-4.8%,6.8%,8.3%,4.4%[0.074 µM],29.7%
COc1ccc2[nH]c3c(N4CCc5ccccc5C4)ncnc3c2c1,.,.,3.2%,.,-63.3%[10 µM],-12.2%[9.22 µM]
SMILES,PNC inhibitor,HPGD block,GoLoco inh red,ALDH1A1 inh,HTT ATP protect,HttQ103 aggreg
CC(C)N(c1ccccc1)c1ccc(NC(=O)CCl)cc1,.,.,8.9%,0.398µM*,7.4%[10 µM],?
CCCc1nc2oc(C(=O)OCC)c(N)c2c2c1COC(C)(C)C2,?,?,7.8%,?,-22.0%,-7.7%
Cc1cccc(NC(=S)N2CCCN(c3ncccc3[N+](=O)[O-])CC2)c1,.,.,-4.7%,14.1µM*,4.1%[10 µM],3.3%[9.22 µM]
Cc1nn(CC(=O)Nc2ccccn2)c(C)c1[N+](=O)[O-],-24.5,-18.9%,10.0%,-2.9%,6.7%,-4.2%
CC(C)=NO[C@@H](C)c1cn([C@@H]2COC[C@@H]2O)nn1,.,.,.,15.1%[13.5 µM],-6.7%[10 µM],.
CCCC/C=C/C(NC(=O)OCc1ccccc1Cl)c1ccccc1 (configuration not stated),.,?,-1.8%,-5.5%,7.3%,.
CN(C)c1ccc(C(=O)NCC2CCCO2)cc1 (configuration not stated),?,14.1µM*,-4.6%,1.0%,-12.8%[10 µM],11.0%
Cc1ccc(-c2nn(CCC#N)cc2C=C(C#N)C#N)cc1,20.3,-20.7%,10.5%,20µM*,-6.9%[10 µM],26.2%
CCOc1ccc(C(C)=O)cc1N1C(=O)C2C3C=CC(C3)C2C1=O (configuration not stated),?,0.0%,-2.9%,10.2%,-9.4%,-8.9%
CC(=O)c1cccc(N(CC(=O)N2CCCC2)S(C)(=O)=O)c1,35.7,0.1%,3.3%,25.1µM*,1.0%[10 µM],-1.6%
O=C(/C=C(\c1ccc(Cl)cc1)n1cncn1)c1ccc(Cl)cc1,-18.5,-24.2%,8.3%,2.24µM*,19.6%,-4.4%[9.22 µM]
COc1ccccc1CNc1ncncc1-c1ccccc1OC,.,.,1.2%,1.0%,4.8%,.
O=c1c2c(n3cnnc3n1-c1ccccc1)-c1ccccc1CC21CCCCC1,-12.7,-16.7%,-3.3%,20µM*,-26.5%,12.1%
CCn1cc(/C=N\NC(=O)Cc2ccc([N+](=O)[O-])cc2)c(C)n1,-7.7,-9.6%,12.1%,13.0%,.,12.4%
NNC(=O)Cc1cccnc1,.,-9.9%,3.5%[14.2 µM],7.9%[13.5 µM],-7.5%[10 µM],.
COc1ccc(/C=N\N=C2/SC(CC(=O)O)C(=O)N2c2ccc(O)cc2)cc1 (configuration not stated),-29.1,.,.,2.6%,1.2%,1.9%
COCC(C)NC(C(=O)Nc1cccc(C(C)=O)c1)c1ccccc1 (configuration not stated),.,.,10.9%,14.1µM*,-15.6%,-6.1%
Cc1nnc(SCC(=O)NNC(=O)c2ccccc2)n1-c1ccccc1,-84.0*,-3.8%,-2.1%,0.2%,4.1%[10 µM],7.1%
O=C(NCc1ccccc1)c1ccc(C2SCC(=O)N2Cc2ccccc2)cc1 (configuration not stated),86.5,10µM*,3.9%,-5.8%,2.5%[10 µM],-2.5%
Brc1ccc(-c2nnc3n2CCCCC3)cc1,-27.7,7.08µM*,-4.4%,12.6µM*,-6.8%[10 µM],-15.6%
CCn1c(N)c(C(=O)NCCOC)sc1=S,-0.4,?,6.1%,25.1µM*,-1.5%,-0.2%
Cc1ccc(C=C2C(=O)c3ccccc3C2=O)s1,12.7,12.6µM*,198.2%,0.501µM*,-2.3%,-14.6%
